Laboratory results as given in PubChem BioAssay (EPA / NIEHS).
Records with an inconclusive call do not appear. Activity calls are given as the source filed them. Rule for the calls, unless noted: active = hit-call score of the fitted dose curve at least 0.9, where 1 is the maximum; inactive = score below 0.9.

Key:
[1] = molecular target: Paired box protein Pax-6 (Homo sapiens) (UniProt P26367); assay: ATG_Pax6_CIS: Attagene CIS-FACTORIAL HepG2 Assay for human Paired Box 6 (PAX6) (AID 2282956); details: HepG2 CIS-FACTORIAL PAX6 reporter transcription, RNA readout; actives raise or lower the signal
Procedure, shortened: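 HepG2 cells transiently transfected with multiplexed cis-promoter reporter units (endogenous TF activity) were dosed for 24 h. Reporter mRNA was quantified by RT-PCR, 6-FAM labeling, HpaI digestion and capillary electrophoresis; bidirectional fitting versus DMSO baseline.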

[2] = ATG_PXRE_CIS: Attagene CIS-FACTORIAL HepG2 Assay for human Pregnane X Receptor Element (PXRE) (AID 2282957); details: HepG2 Attagene CIS-FACTORIAL PXRE reporter, mRNA; actives raise or lower the signal
Procedure, shortened: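 HepG2 cells transiently transfected with cis-element-driven multiplexed reporter units; after 24 h chemical exposure, reporter mRNA measured by RT-PCR, 6-FAM labelling, HpaI digestion and capillary electrophoresis. Bidirectional fitting relative to DMSO.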

[3] = ATG_PPRE_CIS: Attagene CIS-FACTORIAL HepG2 Assay for human Peroxisome Proliferator-activated Response Element (PPRE) (AID 2282958); details: HepG2 PPRE cis-element reporter, Attagene transcription factor profiling; actives raise or lower the signal
Procedure, shortened: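 HepG2 cells are transiently transfected with multiplexed cis-promoter reporter units to report endogenous PPAR activity. After 24 h dosing, reporter mRNA is read by RT-PCR and capillary electrophoresis. Fitting is bidirectional against DMSO.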

[4] = ATG_RORE_CIS: Attagene CIS-FACTORIAL HepG2 Assay for human RAR-related Orphan Receptor Element (RORE) (AID 2282959); details: HepG2 Attagene cis-factorial RORE reporter, mRNA; actives raise or lower the signal
Procedure, shortened: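 HepG2 cells carrying transiently transfected cis-regulated reporter units; RORE-driven reporter mRNA quantified 24 h post-dosing by RT-PCR, 6-FAM primer extension, HpaI digestion and capillary electrophoresis. Bidirectional fit versus DMSO.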

[5] = ATG_Sox_CIS: Attagene CIS-FACTORIAL HepG2 Assay for human SRY-box transcription factor (SOX) (AID 2282960); details: HepG2 Attagene cis-factorial SOX reporter, mRNA; actives raise or lower the signal
Procedure, shortened: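 HepG2 cells transiently transfected with multiple cis-regulated reporter units, then dosed for 24 h. Reporter mRNA quantified by RT-PCR, fluorescent labelling, HpaI digestion and capillary electrophoresis; bidirectional fit versus DMSO.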

[6] = molecular target: Transcription factor Sp1 (Homo sapiens) (UniProt P08047); assay: ATG_Sp1_CIS: Attagene CIS-FACTORIAL HepG2 Assay for human Specificity Protein 1 (Sp1) (AID 2282961); details: HepG2 Sp1 cis-reporter transcription, actives raise or lower the signal
Procedure, shortened: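 HepG2 cells transiently transfected with multiplexed cis-regulated reporter constructs, chemical exposure 24 h. Reporter mRNA quantified by RT-PCR with capillary electrophoresis; bidirectional fit relative to DMSO.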

[7] = ATG_SREBP_CIS: Attagene CIS-FACTORIAL HepG2 Assay for human Sterol Regulatory Element Binding (SREBP) (AID 2282962); details: HepG2 Attagene cis-factorial SREBP reporter, mRNA; actives raise or lower the signal
Procedure, shortened: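 HepG2 cells transiently transfected with multiplexed cis-element reporter units report endogenous transcription factor activity. After 24 h of chemical exposure, reporter mRNA was quantified by RT-PCR, 6-FAM labelling, HpaI digestion and capillary electrophoresis; bidirectional fits used DMSO as baseline.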

[8] = molecular target: Signal transducer and activator of transcription 3 (Homo sapiens) (UniProt P40763); assay: ATG_STAT3_CIS: Attagene CIS-FACTORIAL HepG2 Assay for human Signal Transducer and Activator of Transcription 3 (STAT3) (AID 2282963); details: HepG2, Attagene cis-factorial STAT3 reporter transcription; actives raise or lower the signal
Procedure, shortened: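 HepG2 cells transiently transfected with multiple cis-element-driven reporter units report endogenous transcription factor activity. After 24 h compound exposure, reporter mRNA is measured by RT-PCR, 6-FAM labelling, HpaI digestion and capillary electrophoresis. Fitted bidirectionally versus DMSO.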

[9] = ATG_TA_CIS: Attagene CIS-FACTORIAL HepG2 Assay for human TA Basal Promoter (AID 2282964); details: HepG2 Attagene CIS-factorial TA basal promoter reporter; actives raise or lower the signal
Procedure, shortened: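 Fluorescence from labelled RT-PCR reporter fragments, separated by capillary electrophoresis, gives the signal. Cells: HepG2 transiently carrying multiple reporter units, 24 h chemical dosing. Gain or loss relative to DMSO.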

[10] = ATG_TCF_b_cat_CIS: Attagene CIS-FACTORIAL HepG2 Assay for human T-Cell-Factor with beta-catenin (TCF/b-cat) (AID 2282965); details: HepG2 TCF/beta-catenin cis-reporter transcription, actives raise or lower the signal
Procedure, shortened: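 HepG2 cells transiently transfected with cis-promoter-driven multiplexed reporter units; reporter mRNA measured 24 h after dosing by RT-PCR, FAM labelling, HpaI digestion and capillary electrophoresis. Bidirectional fitting relative to DMSO baseline.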

[11] = ATG_TAL_CIS: Attagene CIS-FACTORIAL HepG2 Assay for human TAL Basal Promoter (AID 2282966); details: HepG2 Attagene cis-factorial TAL promoter reporter; actives raise or lower the signal;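 note: background control endpoint measuring basal TAL promoter reporter mRNA not a specific factor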
Procedure, shortened: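 HepG2 cells transiently transfected with multiplexed cis-promoter reporter units, dosed 24 h. Reporter mRNA quantified by RT-PCR, 6-FAM labelling, HpaI digestion and capillary electrophoresis; TAL basal promoter serves as background control, fitted bidirectionally versus DMSO.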

[12] = ATG_TGFb_CIS: Attagene CIS-FACTORIAL HepG2 Assay for human Transforming Growth Factor (TGF) (AID 2282967); details: HepG2 Attagene CIS TGFb reporter, mRNA transcription; actives raise or lower the signal
Procedure, shortened: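 Bidirectional fitting relative to DMSO gave the endpoint. Underlying data: reporter mRNA from HepG2 cells carrying transiently transfected cis-regulated reporter constructs, harvested 24 h after dosing and analyzed by RT-PCR and capillary electrophoresis.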

[13] = molecular target: Steroid hormone receptor ERR1 (Homo sapiens) (UniProt P11474); assay: ATG_ERRa_TRANS: Attagene TRANS-FACTORIAL HepG2 Assay for human Estrogen-Related Receptor alpha (ERRa) (AID 2282971; active = hit-call score of the fitted dose curve at least 0.9, where 1 is the maximum); details: HepG2 Attagene TRANS reporter, ERRa transactivation
Procedure, shortened: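 HepG2 cells transiently transfected with GAL4-UAS reporter units and chimeric NR-Gal4 constructs; after 24 hour compound incubation, reporter mRNA quantified by RT-PCR, fluorescent labelling and capillary electrophoresis, gain of signal versus DMSO.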

[14] = molecular target: X-box-binding protein 1 (Homo sapiens) (UniProt P17861); assay: ATG_Xbp1_CIS: Attagene CIS-FACTORIAL HepG2 Assay for human X-box Binding Protein 1 (XBP1) (AID 2282972); details: HepG2 XBP1 cis-element reporter, Attagene multiplex; actives raise or lower the signal
Procedure, shortened: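 HepG2 cells transiently transfected with cis-regulated multiple reporter transcription units; endogenous transcription factor activity measured 24 hours after chemical dosing. Reporter mRNA quantified by RT-PCR, 6-FAM primer extension, HpaI digestion and capillary electrophoresis; bidirectional fitting versus DMSO.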

[15] = ATG_M_19_TRANS: Attagene TRANS-FACTORIAL HepG2 Assay for M19 Transcription Factor (Internal Marker) (AID 2282974; active = hit-call score of the fitted dose curve at least 0.9, where 1 is the maximum); details: HepG2 Attagene TRANS-FACTORIAL M19 internal marker reporter
Procedure, shortened: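 HepG2 transiently transfected with GAL4-UAS multiplex reporter constructs, exposed 24 h; reporter RNA quantified by RT-PCR, 6-FAM labeling, HpaI digestion and capillary electrophoresis; internal background marker fitted upward versus DMSO.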

[16] = ATG_VDRE_CIS: Attagene CIS-FACTORIAL HepG2 Assay for human Vitamin D Receptor Element (VDRE) (AID 2282968); details: HepG2 VDRE cis-reporter transcription, actives raise or lower the signal
Procedure, shortened: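 Transiently transfected HepG2 cells carrying cis-regulated reporter transcription units were exposed for 24 h. Reporter mRNA was measured by RT-PCR with fluorescent labelling and capillary electrophoresis, and fitted in both directions against DMSO.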

[17] = ATG_GAL4_TRANS: Attagene TRANS-FACTORIAL HepG2 Assay for GAL4 (Internal Marker) (AID 2282976; active = hit-call score of the fitted dose curve at least 0.9, where 1 is the maximum); details: HepG2 Attagene TRANS GAL4 internal marker reporter
Procedure, shortened: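 Background-control readout: GAL4-UAS reporter transcript in transiently transfected HepG2 cells after 24 h compound exposure. Measured by RT-PCR, 6-FAM primer extension, HpaI digest and capillary electrophoresis; gain-of-signal fit versus DMSO.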

Measured: AC50

Sequence of X-box-binding protein 1 (Homo sapiens) (P17861 whole entry, looked up): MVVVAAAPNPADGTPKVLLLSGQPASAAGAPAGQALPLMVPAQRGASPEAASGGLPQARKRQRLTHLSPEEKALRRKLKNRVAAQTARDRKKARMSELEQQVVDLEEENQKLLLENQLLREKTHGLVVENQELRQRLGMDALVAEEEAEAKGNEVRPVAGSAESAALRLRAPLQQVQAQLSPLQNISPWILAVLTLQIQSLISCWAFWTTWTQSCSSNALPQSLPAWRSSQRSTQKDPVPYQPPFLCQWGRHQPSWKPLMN
Sequence of Transcription factor Sp1 (Homo sapiens) (P08047 whole entry, looked up): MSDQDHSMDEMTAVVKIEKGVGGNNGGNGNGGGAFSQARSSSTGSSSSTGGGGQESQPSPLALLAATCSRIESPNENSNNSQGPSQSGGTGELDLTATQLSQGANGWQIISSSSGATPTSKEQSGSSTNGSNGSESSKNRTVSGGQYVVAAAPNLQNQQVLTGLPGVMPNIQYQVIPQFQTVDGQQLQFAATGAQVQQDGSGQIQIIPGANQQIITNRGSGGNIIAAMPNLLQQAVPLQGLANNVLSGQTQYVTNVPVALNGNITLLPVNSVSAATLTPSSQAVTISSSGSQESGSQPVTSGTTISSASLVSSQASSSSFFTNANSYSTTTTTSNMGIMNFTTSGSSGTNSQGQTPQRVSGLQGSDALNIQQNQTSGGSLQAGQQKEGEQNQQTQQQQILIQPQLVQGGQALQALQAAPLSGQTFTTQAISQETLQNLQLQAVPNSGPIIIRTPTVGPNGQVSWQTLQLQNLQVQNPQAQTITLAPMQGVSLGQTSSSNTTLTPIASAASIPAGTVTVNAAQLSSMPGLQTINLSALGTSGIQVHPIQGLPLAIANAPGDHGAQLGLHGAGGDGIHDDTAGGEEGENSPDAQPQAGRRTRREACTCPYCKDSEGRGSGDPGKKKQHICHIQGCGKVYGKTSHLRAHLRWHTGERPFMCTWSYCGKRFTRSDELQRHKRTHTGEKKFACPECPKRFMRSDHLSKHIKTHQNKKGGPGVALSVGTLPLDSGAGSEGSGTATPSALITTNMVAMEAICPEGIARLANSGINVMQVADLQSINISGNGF
Sequence of Signal transducer and activator of transcription 3 (Homo sapiens) (P40763 whole entry, looked up): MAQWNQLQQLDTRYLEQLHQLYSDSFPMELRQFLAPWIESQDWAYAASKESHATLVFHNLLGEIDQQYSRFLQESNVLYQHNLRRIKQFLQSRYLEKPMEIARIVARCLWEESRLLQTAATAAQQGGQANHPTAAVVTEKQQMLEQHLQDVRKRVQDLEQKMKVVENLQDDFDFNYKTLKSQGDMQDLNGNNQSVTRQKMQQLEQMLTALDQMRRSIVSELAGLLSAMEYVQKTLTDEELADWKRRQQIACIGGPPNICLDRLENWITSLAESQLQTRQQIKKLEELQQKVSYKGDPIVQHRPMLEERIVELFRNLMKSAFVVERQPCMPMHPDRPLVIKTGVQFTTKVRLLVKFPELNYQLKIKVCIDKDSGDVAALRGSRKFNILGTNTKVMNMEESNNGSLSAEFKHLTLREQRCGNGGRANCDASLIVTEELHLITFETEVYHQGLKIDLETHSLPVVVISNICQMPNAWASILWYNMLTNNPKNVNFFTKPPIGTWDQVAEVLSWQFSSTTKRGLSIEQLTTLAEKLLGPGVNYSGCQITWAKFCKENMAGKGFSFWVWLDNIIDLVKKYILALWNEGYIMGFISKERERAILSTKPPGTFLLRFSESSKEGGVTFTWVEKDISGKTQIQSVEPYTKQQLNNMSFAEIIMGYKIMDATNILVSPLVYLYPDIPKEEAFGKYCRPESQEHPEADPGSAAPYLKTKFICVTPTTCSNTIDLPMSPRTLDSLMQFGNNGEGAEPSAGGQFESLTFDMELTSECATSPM
Sequence of Paired box protein Pax-6 (Homo sapiens) (P26367 whole entry, looked up): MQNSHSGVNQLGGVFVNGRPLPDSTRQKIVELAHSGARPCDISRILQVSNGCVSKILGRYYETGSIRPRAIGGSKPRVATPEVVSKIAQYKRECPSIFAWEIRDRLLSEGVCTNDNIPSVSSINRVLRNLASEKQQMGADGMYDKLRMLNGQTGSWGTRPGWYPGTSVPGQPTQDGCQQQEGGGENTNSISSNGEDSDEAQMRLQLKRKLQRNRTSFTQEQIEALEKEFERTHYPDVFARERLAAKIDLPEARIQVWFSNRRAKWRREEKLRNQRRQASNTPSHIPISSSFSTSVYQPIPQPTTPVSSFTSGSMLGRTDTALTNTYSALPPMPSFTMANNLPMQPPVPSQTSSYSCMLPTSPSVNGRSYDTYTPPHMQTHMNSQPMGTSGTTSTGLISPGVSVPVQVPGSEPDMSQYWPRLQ
Sequence of Steroid hormone receptor ERR1 (Homo sapiens) (P11474 whole entry, looked up, the tested form may be a part): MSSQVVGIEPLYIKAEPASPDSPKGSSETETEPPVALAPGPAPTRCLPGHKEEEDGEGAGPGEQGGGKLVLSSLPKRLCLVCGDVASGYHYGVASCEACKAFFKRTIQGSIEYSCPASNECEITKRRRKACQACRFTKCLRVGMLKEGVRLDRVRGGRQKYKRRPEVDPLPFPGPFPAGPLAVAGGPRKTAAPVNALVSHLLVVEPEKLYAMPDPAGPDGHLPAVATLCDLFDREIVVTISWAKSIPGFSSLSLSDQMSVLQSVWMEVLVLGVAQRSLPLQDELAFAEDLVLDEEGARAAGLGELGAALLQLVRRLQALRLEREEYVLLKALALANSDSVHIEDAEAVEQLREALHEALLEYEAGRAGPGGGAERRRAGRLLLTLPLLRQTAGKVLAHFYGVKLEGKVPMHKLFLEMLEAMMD

Nc1ccccc1[N+](=O)[O-]
not listed: [16] | [17]
inactive: all other assays above

CCOC(=O)C(C#N)=C(c1ccccc1)c1ccccc1
active: [1] 35.1 µM | [2] 1.39 µM | [3] 154 µM | [4] 17.4 µM | [7] 33.3 µM | [9] 23.5 µM | [10] 26 µM
inactive: [5] | [6] | [8] | [11] | [12] | [14]

NCc1ccco1
not listed: [13]
inactive: all other assays above

CN(C)CCOc1ccc(/C(=C(/CCCl)c2ccccc2)c2ccccc2)cc1
active: [2] 1.18 µM
not listed: [13]
inactive: all other assays above

CC(C)CCOC(=O)c1ccccc1
not listed: [13]
inactive: all other assays above
